Results reported in PubChem BioAssay (NCI).
The panel holds about 79,000 compounds, 15% with a hit somewhere; the sample as a whole holds those more often. Cut-off read from the data, not from the text of the source: active = growth inhibition above about 70%; inactive = the rest.

Key:
[1] = NCI Yeast Anticancer Drug Screen. Data for the rad50 strain (AID 155);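 note: 0% = growth of vehicle-only cultures of the same strain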; conditions: S. cerevisiae rad50 strain growth inhibition; at 50.0 µM; hits give high values
Outline: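 Yeast carrying a defined DNA repair defect were exposed to test compounds, and growth was compared with vehicle-treated controls to give percent inhibition.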

[2] = NCI Yeast Anticancer Drug Screen. Data for the mec2-1 strain (AID 157); conditions: S. cerevisiae mec2-1 strain, at 50.0 µM, hits give high values
Outline: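 Vehicle-treated cultures served as reference for growth inhibition of compound-exposed mec2-1 yeast.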

[3] = NCI Yeast Anticancer Drug Screen. Data for the sgs1 mgt1 strain (AID 161);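 note: 0% = growth of cultures given vehicle only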; conditions: S. cerevisiae sgs1 mgt1 strain, at 50.0 µM, hits give high values
Outline: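 Inhibition of yeast growth, normalised to vehicle-treated controls, is reported for a strain bearing genetic alterations in DNA damage repair.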

[4] = NCI Yeast Anticancer Drug Screen. Data for the cln2 rad14 strain (AID 165);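 note: 0% = growth equal to vehicle treated cultures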; conditions: S. cerevisiae cln2 rad14 strain, at 50.0 µM, hits give high values
Outline: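 Each compound was tested on cln2 rad14 yeast. Inhibition of growth was calculated against vehicle-exposed controls.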

[5] = NCI Yeast Anticancer Drug Screen. Data for the bub3 strain (AID 167); conditions: S. cerevisiae bub3 mutant strain, at 50.0 µM, hits give high values
Outline: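 Compounds were applied to a genetically altered yeast strain carrying a cell-cycle control defect. Growth inhibition was scored against vehicle-treated controls.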

[6] = NCI Yeast Anticancer Drug Screen. Data for the mlh1 rad18 strain (AID 175); conditions: S. cerevisiae mlh1 rad18 strain growth inhibition; at 50.0 µM; hits give high values
Outline: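 Vehicle-treated cultures served as the reference for growth inhibition in a yeast strain carrying DNA damage repair alterations exposed to each compound.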

Measured: growth inhibition

O=C1CCCN(Cc2ccccc2)C1
inactive: [1] -4.2% | [2] -25.2% | [3] 0.35% | [4] 1.2% | [5] -0.4% | [6] 9.45%

C1CCC2(CC1)OCCO2
inactive: [1] -0.75% | [2] -37.9% | [3] -20.8% | [4] 1.3% | [5] -7.85% | [6] 0.6%

Cc1cc(NC(=O)NC(=O)c2ccccc2NC(=O)CN(C)C)ccc1Oc1ncc(Br)cn1
inactive: [1] -10.3% | [2] -28.9% | [3] 0.5% | [4] -6.2% | [5] -21% | [6] -26.7%

O=c1n(-c2ccccc2)c(=O)n2c(-c3ccccc3)c(-c3ccccc3)n12
inactive: [1] 38.5% | [2] -23.7% | [3] -36.5% | [4] -12.6% | [5] -23.6% | [6] -30.8%

CC1(CBr)COC(c2ccccc2)(c2ccccc2)OC1
inactive: [1] 18.1% | [2] -2.4% | [3] 20.6% | [4] -31.4% | [5] -22.2% | [6] 28.5%

Nc1nc(Cc2ccccc2)c(-c2ccccc2)c(-c2nc(N)nc(Cc3ccccc3)c2-c2ccccc2)n1
inactive: [1] -9.6% | [2] 14.4% | [3] -26.4% | [4] -5.15% | [5] -5.2% | [6] 7.85%

O=C(N/N=C/c1ccccn1)c1ccccc1
inactive: [1] -1.2% | [2] 23.6% | [3] 10.7% | [4] 19.1% | [5] 13.3% | [6] 3.55%

Cc1noc(C)c1CCCOC1COc2ccccc2OCCOCCOc2ccccc2OC1
inactive: [1] -4.7% | [2] -7.15% | [3] -5.8% | [4] -21.1% | [5] -9.15% | [6] -5.25%

O=c1oc2ccccc2cc1CCBr
inactive: [1] 16.4% | [2] 11.4% | [3] -6.1% | [4] -3.3% | [5] -9.2% | [6] -8.05%

CN/N=C(/c1nc2ccc([N+](=O)[O-])cc2[nH]c1=O)C(O)c1ccc(C(O)/C(=N\NC)c2nc3ccc([N+](=O)[O-])cc3[nH]c2=O)cc1 (stereo not given)
inactive: [1] 31.2% | [2] -5.55% | [3] 0.6% | [4] -26.2% | [5] -3.85% | [6] 19.4%

CCOC(=O)NC(NC(=O)OCC)c1ccc2c(c1)OCO2
inactive: [1] -38.5% | [2] 17.4% | [3] 17.1% | [4] -11.8% | [5] 5.75% | [6] 3.8%

O=C(c1ccccc1)C1CC2C=CC1C2 (stereo not given)
inactive: [1] 4.3% | [2] -8.25% | [3] 2.4% | [4] 36.9% | [5] -0.7% | [6] 17.2%

OC1CNc2c(ccc3ccccc23)C1 (stereo not given)
inactive: [1] 10.7% | [2] -26.4% | [3] -13.4% | [4] -17% | [5] -38% | [6] -6.25%

CCC(CC)=NNS(=O)(=O)c1cccc2ccccc12
inactive: [1] 10.7% | [2] -12.4% | [3] -11.7% | [4] -15.7% | [5] -17.9% | [6] -0.1%

NS(=O)(=O)c1ccc(NC(=O)Nc2ccc(Cl)cc2[N+](=O)[O-])cc1
inactive: [1] -9.5% | [2] 18.6% | [3] 30.1% | [4] -16.7% | [5] 29.9% | [6] 30.4%

O=[N+]([O-])c1ccc2c3c(ccc([N+](=O)[O-])c13)CC2
inactive: [1] -9.35% | [2] -13.3% | [3] -6.75% | [4] -29.2% | [5] -18.4% | [6] -18.3%

CCCC(=O)c1ccc(C)cc1
inactive: [1] -1.2% | [2] -18.8% | [3] -4.2% | [4] 13.5% | [5] 8.65% | [6] 2.65%

CC1=NN(C(=O)CC(=O)Nc2cccc(C)c2)C(=O)C1N=Nc1ccc(C(=O)O)cc1 (stereo not given)
inactive: [1] -33.9% | [2] 5.95% | [3] 12.6% | [4] -11.7% | [5] -2.7% | [6] 25.9%

CNc1nc(C(F)(F)F)nc2[nH]ncc12
inactive: [1] 5.15% | [2] 17.9% | [3] -7.65% | [4] -16.9% | [5] -20.6% | [6] -20.9%

CCOC(=O)C(=CNc1ccc(N(CC)CC)cc1)C(=O)OCC
inactive: [1] -12.7% | [2] -7.85% | [3] -8% | [4] 47.6% | [5] 8.3% | [6] 0.35%
